Consider 40 compounds from PubChem BioAssay (Tox21).

Inconclusive results are not listed. A number with no mark means an inactive call. Active and inactive are the calls of the source. Calls follow the shape of the dose curve; as a rule, active = well fitted inhibition curve with a large enough effect in the signal ratio in the repeat runs (not every such curve was filed as active); inconclusive = weak or mixed curves, or effect the other way; inactive = no such curve, though single readings can be large or run the other way; the % refers to the signal ratio.
% is scaled to controls: 0 for no effect and ±100 for the full control effect.

Peroxisome proliferator-activated receptor delta (Homo sapiens), sequence (Q03181 whole entry, looked up): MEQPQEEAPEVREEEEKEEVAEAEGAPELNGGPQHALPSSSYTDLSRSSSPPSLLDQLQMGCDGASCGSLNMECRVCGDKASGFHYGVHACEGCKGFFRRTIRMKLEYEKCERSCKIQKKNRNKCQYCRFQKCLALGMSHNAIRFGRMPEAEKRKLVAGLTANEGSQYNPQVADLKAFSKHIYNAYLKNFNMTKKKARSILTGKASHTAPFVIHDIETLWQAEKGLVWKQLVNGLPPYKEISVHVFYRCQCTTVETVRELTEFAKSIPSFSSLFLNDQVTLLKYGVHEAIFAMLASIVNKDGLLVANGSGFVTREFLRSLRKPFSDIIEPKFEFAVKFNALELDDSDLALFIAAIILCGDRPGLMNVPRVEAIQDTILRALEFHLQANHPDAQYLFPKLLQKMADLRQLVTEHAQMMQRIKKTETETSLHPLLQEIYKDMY

The test has as its target Peroxisome proliferator-activated receptor delta (Homo sapiens) (UniProt Q03181). Briefly: qHTS assay to identify small molecule antagonists of the peroxisome proliferator-activated receptor delta (PPARd) signaling pathway (AID 743215).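 Also: cells stimulated with agonist L165041 at 300 nM final during compound exposure.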 The following applies: HEK293H PPARd-UAS-bla, beta-lactamase FRET ratio, antagonist, 17 h; series mostly up to 62 µM. The source says: U.S. Tox21 Program National Center for Advancing Translational Sciences [NCATS] NIH Chemical Genomics Center [NCGC] U.S. Environmental Protection Agency [EPA] National Institutes of Environmental Health Sciences [NIEHS] National Toxicology Program [NTP] U.S. Food and Drug Administration [FDA] Tox21 Assay Overview: The peroxisome proliferator-activated receptors (PPARs) are lipid-activated transcription factors of the nuclear receptor superfamily with three distinct subtypes namely PPAR alpha, PPAR delta (PPARd) and PPAR gamma. All these subtypes heterodimerizes with Retinoid X receptor (RXR) and have different physiological functions. […] To identify the compounds that inhibit PPAR-delta signaling, GeneBLAzer PPAR delta UAS-bla HEK293H cell line (Invitrogen, Carlsbad, CA, USA) containing a beta-lactamase reporter gene under the control of an Upstream Activator Sequence (UAS) was used to screen the Tox21 compound library.
Tox21 Assay Protocol Summary: PPARd-bla cells were dispensed at 3000 cells/5uL/well in 1536-well black wall/clear bottom plates using a Multidrop Combi (Thermo Fisher Scientific, Waltham, MA) dispenser. After the assay plates were incubated at 37 C and 5% CO2 for 5 h, 23 nL of compounds dissolved in DMSO, positive controls or DMSO only was transferred to the assay plate by a Pintool station (Kalypsys, San Diego, CA), followed by addition of 1ul L165041 (300 nM, final concentration in the wells). The assay plates were incubated at 37 C for 17 h, and then 1 uL of LiveBLAzerTM B/G FRET substrate was added using a Bioraptr Flying Reagent Dispenser (FRD) workstation (Beckman Coulter, Indianapolis, IN, USA). The assay plates were incubated at room temperature for 2 h and fluorescence intensity was measured by an Envision plate reader (PerkinElmer, Shelton, CT).
Consider `O=C1CCC(=O)N1Cl`, for which the outcome was inactive.
Regarding `CC1=C(C(=O)O)N2C(=O)[C@@H](NC(=O)[C@H](N)C3=CCC=CC3)[C@H]2SC1`, the result was inactive.
As for `COc1cc2c(cc1OC)C(=O)C(CC1CCN(Cc3ccccc3)CC1)C2` (stereo not given), the result was inactive.
Turning to `CC1(C)Cc2cccc(N)c2O1`, the outcome was inactive.
As to `CC(C)=CCC[C@@](C)(O)[C@H]1CC=C(C)CC1`, the result was inactive.
For `O=S(=O)(O)c1ccc2c(N=Nc3ccc(S(=O)(=O)O)c4ccccc34)c(O)c(S(=O)(=O)O)cc2c1`, the ratio activity, negative = inhibition is 7.03% [at 6.26 µM].
`CN(C)C(C)(C)CO`: the result was inactive.
On the same count and under the same terms, in the case of `CC(=O)OC1CCCCC1C(C)(C)C` (stereo not given) it was “inactive”.
On the same count and under the same terms, in the case of `CCOCCOCC` it was “inactive”; in that of `CCCC(=O)OCCC(C)CCC=C(C)C` (stereo not given), “inactive”; in that of `CCCCOC(=O)C(C)O` (stereo not given), “inactive”.
For the compound `CCO[Si](CC)(OCC)OCC`, the result was inactive.
Consider `CCOC(CN1CCN(CC(C)C(=O)c2ccccc2)CC1)c1ccccc1` (stereo not given), for which the result was inactive.
For `NCC1(Cc2noc(=O)[nH]2)CCCCC1`, the result was inactive.
Take `Cn1c(=O)c2[nH]c(Br)nc2n(C)c1=O`: the outcome was inactive.
As to `Cc1ncc([N+](=O)[O-])n1CC(C)O` (stereo not given), the outcome was inactive.
`OC[C@@H](O)C(O)[C@@H](O)CO` (stereo not given in full): the result was inactive.
Regarding `C=CCN1C[C@H](C(=O)N(CCCN(C)C)C(=O)NCC)C[C@@H]2c3cccc4[nH]cc(c34)C[C@H]21`, the outcome was inactive.
With `CC(=O)Nc1ccc(OC(=O)c2ccccc2OC(C)=O)cc1`, the outcome was inactive.
Take `COC(C)(OC)OC`: the result was inactive.
The same measure, in the same setting: in the case of `CC(O)CC(C)O` (stereo not given) it was “inactive”; in that of `OCC(O)CN1CCN(c2ccccc2)CC1` (stereo not given), “inactive”.
For `CC(C)c1ccc(C=O)cc1`, the result was inactive.
The same measure, in the same setting: in the case of `ONc1ccccc1` it was “inactive”; in that of `O=C(O)[C@H](O)c1ccccc1`, “inactive”.
Turning to `CCCSSCCC`, the outcome was inactive.
With `CCC(C)OC(C)CC` (stereo not given), the outcome was inactive.
Consider `CCC[C@@H]1C[C@@H](C(=O)N[C@@H]([C@H]2O[C@H](SC)[C@H](O)[C@@H](O)[C@H]2O)[C@@H](C)O)N(C)C1`, for which the outcome was inactive.
Consider `CO/N=C(/C(=O)N[C@@H]1C(=O)N2C(C(=O)[O-])=C(C[n+]3ccn4ncccc43)CS[C@H]12)c1nsc(N)n1`, for which the outcome was inactive.
For `Cc1c(NC(=O)c2cccnc2)c(=O)n(-c2ccccc2)n1C`, the result was inactive.
On to `CC(C)CCOC(=O)c1ccccc1`, for which the result was inactive.
As for `CC(=O)CC(=O)OC(C)(C)C`, the outcome was inactive.
Consider `Nc1nnnn1-c1ccccc1`, for which the result was inactive.
For `CCCCCCCCCCCCCCCCCCOCCO`, the outcome was inactive.
With `CC1(C)[C@H]2CC[C@](C)(C2)[C@H]1O`, the outcome was inactive.
Still for that read-out and setting: in the case of `COc1cc(/C=C/C(N)=O)cc(OC)c1OC` it was “inactive”.
Consider `CC(C)OC(=O)OCOP(=O)(CO[C@H](C)Cn1cnc2c(N)ncnc21)OCOC(=O)OC(C)C`, for which the result was inactive.
Consider `Cc1c(N)cccc1Cl`, for which the outcome was inactive.
Turning to `CCOC(=O)CC1(C)OCC(C)O1` (stereo not given), the outcome was inactive.
Consider `CCCCCCCCCOC(=O)c1ccccc1C(=O)OCCCCCCCCC`, for which the result was inactive.
